# Residue numbers refer to the chain shown, from its start.
# Legend:
# Experiment in all cases: PBM; 200 nM protein, PBS
# Settings in all cases: dsDNA, one strand shown
# PAX4 [1] = molecular target: T1, PAX4 (Homo sapiens, UniProt O43316 9-242, R200K)
# T1 sequence: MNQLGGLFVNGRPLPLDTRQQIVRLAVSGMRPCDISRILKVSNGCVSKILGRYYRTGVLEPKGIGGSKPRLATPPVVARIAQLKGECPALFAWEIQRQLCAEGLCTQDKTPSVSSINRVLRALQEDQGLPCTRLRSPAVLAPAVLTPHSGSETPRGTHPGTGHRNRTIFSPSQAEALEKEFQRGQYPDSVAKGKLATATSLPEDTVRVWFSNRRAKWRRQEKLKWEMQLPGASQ
# PAX4 [2] = molecular target: T2, PAX4 (Homo sapiens, UniProt O43316 9-242)
# T2 sequence: T1 sequence with K192R
# MSX2 [3] = molecular target: MSX2 (Homo sapiens, UniProt P35548 130-214, R199I)
# Chain of MSX2 (Homo sapiens, UniProt P35548 130-214, R199I) (P35548 130-214 R199I): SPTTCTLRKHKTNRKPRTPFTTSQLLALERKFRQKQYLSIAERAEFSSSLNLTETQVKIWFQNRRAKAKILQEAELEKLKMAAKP
# PAX4 [4] = molecular target: T3, PAX4 (Homo sapiens, UniProt O43316 9-242, R200Q)
# T3 sequence: T1 sequence with K192Q
# PAX4 [5] = molecular target: T4, PAX4 (Homo sapiens, UniProt O43316 9-242, F177V)
# T4 sequence: T1 sequence with F169V, K192R
# MSX2 [6] = molecular target: MSX2 (Homo sapiens, UniProt P35548 130-214)
# Chain of MSX2 (Homo sapiens, UniProt P35548 130-214) (P35548 130-214): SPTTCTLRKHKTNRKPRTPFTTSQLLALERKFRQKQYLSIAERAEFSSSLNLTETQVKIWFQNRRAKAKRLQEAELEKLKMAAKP
# PAX4 [7] = molecular target: T5, PAX4 (Homo sapiens, UniProt O43316 9-242, F177Y)
# T5 sequence: T1 sequence with F169Y, K192R
# MSX2 [8] = molecular target: MSX2 (Homo sapiens, UniProt P35548 130-214, F161Y)
# Chain of MSX2 (Homo sapiens, UniProt P35548 130-214, F161Y) (P35548 130-214 F161Y): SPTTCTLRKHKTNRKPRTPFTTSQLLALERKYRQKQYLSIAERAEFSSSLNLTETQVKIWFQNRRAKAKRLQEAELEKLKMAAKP
# PAX4 [9] = molecular target: T6, PAX4 (Homo sapiens, UniProt O43316 9-242, R227W)
# T6 sequence: T1 sequence with K192R, R219W
# NKX2-6 [10] = molecular target: T7, NKX2-6 (Homo sapiens, UniProt A6NCS4 118-204, R150C)
# T7 sequence: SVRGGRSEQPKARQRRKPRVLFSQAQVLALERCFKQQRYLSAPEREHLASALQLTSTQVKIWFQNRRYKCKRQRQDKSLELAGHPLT
# HOXD13 [11] = molecular target: HOXD13 (Homo sapiens, UniProt P35453 263-343, T313R)
# Chain of HOXD13 (Homo sapiens, UniProt P35453 263-343, T313R) (P35453 263-343 T313R): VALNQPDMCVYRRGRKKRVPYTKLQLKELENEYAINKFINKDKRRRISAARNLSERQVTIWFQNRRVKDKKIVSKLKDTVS
# HOXD13 [12] = molecular target: HOXD13 (Homo sapiens, UniProt P35453 263-343)
# Chain of HOXD13 (Homo sapiens, UniProt P35453 263-343) (P35453 263-343): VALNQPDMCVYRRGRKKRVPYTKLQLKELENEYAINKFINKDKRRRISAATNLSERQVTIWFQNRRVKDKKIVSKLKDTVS
# HOXD13 [13] = molecular target: HOXD13 (Homo sapiens, UniProt P35453 263-343, T313A)
# Chain of HOXD13 (Homo sapiens, UniProt P35453 263-343, T313A) (P35453 263-343 T313A): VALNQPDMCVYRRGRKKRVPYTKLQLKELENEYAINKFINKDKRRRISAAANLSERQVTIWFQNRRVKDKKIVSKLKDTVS
# NKX2-6 [14] = molecular target: T8, NKX2-6 (Homo sapiens, UniProt A6NCS4 118-204)
# T8 sequence: T7 sequence with C33R
# NKX2-6 [15] = molecular target: T9, NKX2-6 (Homo sapiens, UniProt A6NCS4 118-204, F151L)
# T9 sequence: T7 sequence with C33R, F34L
Sequence,binding signal (PAX4 [1]),binding signal (PAX4 [2]),binding signal (MSX2 [3]),binding signal (PAX4 [4]),binding signal (PAX4 [5]),binding signal (MSX2 [6]),binding signal (PAX4 [7]),binding signal (MSX2 [8]),binding signal (PAX4 [9]),binding signal (NKX2-6 [10]),binding signal (HOXD13 [11]),binding signal (HOXD13 [12]),binding signal (HOXD13 [13]),binding signal (NKX2-6 [14]),binding signal (NKX2-6 [15])
CCCCTGGC,"9.25 upbm affinity estimate (log intensity, higher = more binding, comparable within an allelic series)","9.29 upbm affinity estimate (log intensity, higher = more binding, comparable within an allelic series)","9.36 upbm affinity estimate (log intensity, higher = more binding, comparable within an allelic series)","9.32 upbm affinity estimate (log intensity, higher = more binding, comparable within an allelic series)","9.09 upbm affinity estimate (log intensity, higher = more binding, comparable within an allelic series)","9.68 upbm affinity estimate (log intensity, higher = more binding, comparable within an allelic series)","9.12 upbm affinity estimate (log intensity, higher = more binding, comparable within an allelic series)","9.68 upbm affinity estimate (log intensity, higher = more binding, comparable within an allelic series)","9.26 upbm affinity estimate (log intensity, higher = more binding, comparable within an allelic series)",,,,,,
CCGCCCCG,"9.25 upbm affinity estimate (log intensity, higher = more binding, comparable within an allelic series)","9.35 upbm affinity estimate (log intensity, higher = more binding, comparable within an allelic series)",,"9.16 upbm affinity estimate (log intensity, higher = more binding, comparable within an allelic series)","9.13 upbm affinity estimate (log intensity, higher = more binding, comparable within an allelic series)",,"9.21 upbm affinity estimate (log intensity, higher = more binding, comparable within an allelic series)",,"9.44 upbm affinity estimate (log intensity, higher = more binding, comparable within an allelic series)","9.69 upbm affinity estimate (log intensity, higher = more binding, comparable within an allelic series)",,,,,
GTACGTAA,"10.4 upbm affinity estimate (log intensity, higher = more binding, comparable within an allelic series)","10.6 upbm affinity estimate (log intensity, higher = more binding, comparable within an allelic series)",,"10.6 upbm affinity estimate (log intensity, higher = more binding, comparable within an allelic series)",,,,,,,,,,,
CGGCTTTC,"9.21 upbm affinity estimate (log intensity, higher = more binding, comparable within an allelic series)","9.26 upbm affinity estimate (log intensity, higher = more binding, comparable within an allelic series)",,"9.27 upbm affinity estimate (log intensity, higher = more binding, comparable within an allelic series)","9.3 upbm affinity estimate (log intensity, higher = more binding, comparable within an allelic series)",,"9.24 upbm affinity estimate (log intensity, higher = more binding, comparable within an allelic series)",,"9.29 upbm affinity estimate (log intensity, higher = more binding, comparable within an allelic series)",,"9.51 upbm affinity estimate (log intensity, higher = more binding, comparable within an allelic series)","9.48 upbm affinity estimate (log intensity, higher = more binding, comparable within an allelic series)","9.54 upbm affinity estimate (log intensity, higher = more binding, comparable within an allelic series)",,
CCAGGAGC,"9.4 upbm affinity estimate (log intensity, higher = more binding, comparable within an allelic series)","9.35 upbm affinity estimate (log intensity, higher = more binding, comparable within an allelic series)",,"9.51 upbm affinity estimate (log intensity, higher = more binding, comparable within an allelic series)","9.26 upbm affinity estimate (log intensity, higher = more binding, comparable within an allelic series)",,"9.24 upbm affinity estimate (log intensity, higher = more binding, comparable within an allelic series)",,"9.32 upbm affinity estimate (log intensity, higher = more binding, comparable within an allelic series)",,,,,"9.22 upbm affinity estimate (log intensity, higher = more binding, comparable within an allelic series)","9.26 upbm affinity estimate (log intensity, higher = more binding, comparable within an allelic series)"
CAAGCCCC,"9.27 upbm affinity estimate (log intensity, higher = more binding, comparable within an allelic series)","9.32 upbm affinity estimate (log intensity, higher = more binding, comparable within an allelic series)",,"9.37 upbm affinity estimate (log intensity, higher = more binding, comparable within an allelic series)","9.26 upbm affinity estimate (log intensity, higher = more binding, comparable within an allelic series)",,"9.29 upbm affinity estimate (log intensity, higher = more binding, comparable within an allelic series)",,"9.3 upbm affinity estimate (log intensity, higher = more binding, comparable within an allelic series)",,"9.5 upbm affinity estimate (log intensity, higher = more binding, comparable within an allelic series)","9.54 upbm affinity estimate (log intensity, higher = more binding, comparable within an allelic series)","9.61 upbm affinity estimate (log intensity, higher = more binding, comparable within an allelic series)",,

# Reference: PMC11006913
